Data published in PubChem BioAssay (NCATS).
Values joined by “and” are separate entries in the source; they are usually repeats but may differ in a detail not shown here. Equal entries are not always repeated. Results filed as inconclusive are left out. Active and inactive are the calls of the source. Calls follow the shape of the dose curve; as a rule, active = well fitted curve in the direction sought with a large enough effect; inconclusive = small, poorly fitted or top-dose-only effect, or another doubt; inactive = no such curve, though single readings can be large; an effect the other way counts as inactive or inconclusive.
Also: nearly all actives have a fitted effect of over 70% in size.
Potency is read from the fitted curve at half-maximal effect.

Experiment: Primary qHTS for inhibitors of nuclear receptor binding SET domain protein 2 (NSD2) in an isogenic RCH-ACV NSD2 p.E1099K mutant (9B) (AID 1645876)
Settings: RCH-ACV NSD2 E1099K (9B) viability, CellTiter-Glo, 72 h; series mostly up to 44.9 µM
In the case of `CCOc1cc(C(C)(C)C)ccc1C1=N[C@@](C)(c2ccc(Cl)cc2)[C@@](C)(c2ccc(Cl)cc2)N1C(=O)N1CCN(CC(=O)N2CCOCC2)CC1`, the Potency is reported as 1.03 µM (active).
With `CC(C)(O)C(=O)N1CCN(c2ccc(C(F)(F)F)c(C3=C(c4c[nH]c5ccccc45)C(=O)NC3=O)c2)CC1` the Potency was 1.15 µM (active).
In the case of `CCCCC1CCN(CCCN2C(=O)CCc3ccccc32)CC1`, the Potency is reported as 20.5 µM (active).
For `C[C@@H](NC(=O)C(=O)c1c[nH]c2ccc([N+](=O)[O-])cc12)c1ccccc1`, the Potency was “inactive”.
In the case of `O=C(Nc1cccnc1)c1cc(-c2ccnc(F)c2)ccc1OCc1ccccc1`, the Potency is reported as “inactive”.
For `Cc1[nH]c(/C=C2\C(=O)Nc3ccc(F)cc32)c(C)c1C(=O)NCCN1CCCC1`, the Potency was 16.3 µM (active) and 7.23 µM (active).
For `O=C(c1ccc(OC(F)F)c(C#Cc2ccccn2)c1)N1Cc2cccnc2C1`, the Potency was “inactive”.
For `CCNC(=O)Nc1ccc(-c2nc3c(c(N4CCOCC4C)n2)CCN(C2COC2)C3)cc1` (stereo not given), the Potency was 0.325 µM (active).
With `COCCCNC(=O)c1ccc(Cn2c(=O)c3ccccc3n(Cc3ccc(C(C)C)cc3)c2=O)cc1` the Potency was “inactive”.

Experiment: Primary qHTS for inhibitors of nuclear receptor binding SET domain protein 2 (NSD2) in an RCH-ACV wild type WT cells (2C) (AID 1645877)
Settings: RCH-ACV (leukaemia line) NSD2 WT (2C) viability, CellTiter-Glo, 72 h; series mostly up to 44.9 µM
In the case of `CN(C)C(=O)Nc1cccc(-c2ccc(N(C)C)cc2)c1`, the Potency is reported as “inactive”.
With `O=C1c2ccc(Nc3ccc(F)cc3F)cc2CCc2ccc(OCC(O)CO)cc21` (stereo not given) the Potency was 18.3 µM (active).
For `COc1ccc(C2(CNC(=O)c3ccc(NC(=O)c4ccco4)cc3)CCOCC2)cc1`, the Potency was “inactive”.
For `CN(c1ccc(NC(=O)Nc2ccccc2)cc1)S(=O)(=O)c1cnn(-c2ccc(F)cc2)c1`, the Potency was 16.3 µM (active).
For `C=CC(=O)Nc1cc(-n2c(=O)ccc3cnc4ccc(-c5ccc(NS(C)(=O)=O)cc5)cc4c32)ccc1C`, the Potency was 3.66 µM (active).
With `CCN1C(C)(C)CC(Oc2ccc(C(=O)Nc3ccc(NC(=O)Nc4cc(C(C)(C)C)on4)cc3)nc2)CC1(C)C` the Potency was 6.51 µM (active).
For `O=C(Nc1ccc(C(O)(C(F)(F)F)C(F)(F)F)cc1)c1ccc(C(F)(F)F)cc1`, the Potency was 5.78 µM (active).
With `Clc1ccc(Cn2c(Cc3ccccc3)nc3ccccc32)cc1` the Potency was 18.3 µM (active).
In the case of `Cc1cc(N2CCOCC2)ccc1Nc1nc(NC2CCCCC2)c2[nH]cnc2n1`, the Potency is reported as 8.33 µM (active).
In the case of `CC(=O)N1CCN(CCOc2ccc(C3CCN(C4=Nn5c(nnc5C(F)(F)F)CC4)CC3)cc2)CC1`, the Potency is reported as 6.49 µM (active).
For `CCCc1cc(C)[nH]c(=O)c1CNC(=O)c1cc(-c2ccnc(N3CCN(C)CC3)c2)cc2c1cnn2C(C)C`, the Potency was 9.16 µM (active) and 16.6 µM (active).
In the case of `O=C(NC1(c2ccccc2)CC1)c1c(CN2CCC(N3CCCCC3)CC2)c(-c2cccc(C(F)(F)F)c2)nc2cc(Br)ccc12`, the Potency is reported as 10.3 µM (active).
For `CC#CC(=O)Nc1ccc2ncnc(Nc3cccc(Br)c3)c2c1`, the Potency was 1.03 µM (active) and 1.16 µM (active).
With `CC[C@H]1CN(c2nc(N)c(C(N)=O)nc2Cl)CCN1C1CCN(Cc2ccc(Cl)cc2)CC1` the Potency was “inactive”.
For `O=C1NC(=O)C(c2cnc3ccccn23)=C1c1cn2c3c(cc(F)cc13)CN(C(=O)N1CCCCC1)CC2`, the Potency was 5.2 nM (active) and 10.5 nM (active).
In the case of `COc1ccc(Oc2c(Cl)cnn(-c3cc(C)cc(C)c3)c2=O)cc1`, the Potency is reported as 4.09 µM (active).
In the case of `Clc1ccc(Nc2nc3ccccc3c3nc(C4CCCCC4)[nH]c23)cc1Cl`, the Potency is reported as 16.3 µM (active).
In the case of `C=CC(=O)Nc1cccc(Nc2nc(Nc3ccc(OCCOC)cc3)ncc2F)c1`, the Potency is reported as 3.72 µM (active).
In the case of `COc1ccccc1N1CCN(CC[C@@](C)(C(=O)C2CCCCC2)c2ccccc2)CC1`, the Potency is reported as 18.3 µM (active).
For `N#Cc1ccc(COC[C@H]2O[C@@H](n3c(NCc4ccc(Cl)c(Cl)c4)nc4c(N)ncnc43)[C@H](O)[C@@H]2O)cc1`, the Potency was 9.34 µM (active).
With `O=C(NCCCn1ccnc1)c1cc(-c2ccco2)on1` the Potency was 10.3 µM (active).
For `COc1cc(CN(CCN)C(=O)c2cccs2)ccc1OCc1ccccc1`, the Potency was 20.5 µM (active).
In the case of `CCOc1ccc(S(=O)(=O)N2CCCCCC2)c2ccccc12`, the Potency is reported as “inactive”.
With `CCCc1cc(C)[nH]c(=O)c1CNC(=O)c1cc(-c2ccc(N3CCN(C(C)C)CC3)nc2)cc2c1cnn2C(C)C` the Potency was 11.5 µM (active) and 5.25 µM (active).
In the case of `CNC1CN(c2ccc3c(=O)c(C(=O)O)cn(-c4nccs4)c3n2)CC1OC` (stereo not given), the Potency is reported as 0.0297 µM (active).
With `Cc1cc(F)ccc1[C@H]1C[C@@H](N2CCN3C(=O)CC[C@H]3C2)CCN1C(=O)N(C)[C@H](C)c1cc(C(F)(F)F)cc(C(F)(F)F)c1` the Potency was 14.5 µM (active).
